The term viability denotes a read-out of living cells in per cent, often relative to untreated cells. Broadly, the inhibition is the drop in the measured response relative to a control, in per cent.

Molecules are shown by their SMILES. Values joined by “and” are separate entries in the source; they are usually repeats but may differ in a detail not shown here. Equal entries are not always repeated. A structure can be active in one record and inactive in another. Active and inactive are the calls of the source. Unless noted, how the calls were made is not given here.

Test [1] in a line: compounds altering circadian rhythm period length – cell-based, LOPAC library, luminescence reporter (AID 2774).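 Further: values are relative to mean of DMSO wells on each plate.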 The conditions noted are these: circadian reporter cells, at 7 µM, actives lie on both sides.
Test [2] is described as follows: P. berghei load reduction in hepatocytes – cell-based, HepG2, luciferase luminescence, HepG2 viability, primary screen (AID 624349; in the data active means parasite load remaining mostly below about 12%, no sharp cut-off; inactive means mostly above about 10%;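 further: 100% = mean of DMSO negative control wells on the same plate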). The conditions noted are these: P. berghei liver stage in HepG2, luciferase luminescence, concentration not given here; parasite load remaining: stronger effect = lower value; viability: measured here: HepG2 viability without parasites.
For test [3], the system named is Hepatitis C virus NS3 helicase. Description: blockers of NS3h binding to ssDNA – biochemical, fluorescence polarization, LOPAC1280 library, primary screen (AID 687035; in the data active means inhibition above about 37%). As to conditions: Purified HCV NS3 helicase, Cy5-dT15 ssDNA binding fluorescence polarization; stronger effect = higher value; concentration not given here. (In general: Polarisation of emitted light reports the rotation of a fluorescent probe.)

Test [4] in a line: compounds altering Cy5-DNA-NS3h complex signal – biochemical, LOPAC1280, artefact control for HCV NS3 helicase inhibitor project (AID 687037). The conditions noted are these: Cy5-DNA-NS3h complex fluorescence interference counterscreen. On the technique in general: A counterscreen serves to expose hits that act by an unwanted route or on another target.
Test [5] can be described thus: signal quenchers or enhancers, Cy5 substrate/SSB – biochemical, NIH Clinical Collection, E. coli SSB, artefact control for HCV NS3 helicase inhibitor project (AID 743268). The conditions noted are these: Cy5-oligo bound E. coli SSB, fluorescence interference.
Test [6] relates to Hepatitis C virus NS3 helicase. Description: blockers of NS3h binding to DNA – biochemical, fluorescence polarization, NIH Clinical Collection, primary screen (AID 743270). The conditions noted are these: NS3 helicase binding to Cy5-dT15 DNA, stronger effect = higher value, concentration not given here.
Test [7] deals with Single-stranded DNA-binding protein (Escherichia coli (strain K12)) (UniProt P0AGE0). Description: SSB-ssDNA binding inhibitors – biochemical, fluorescence polarization, NIH Clinical Collection, counter-screen for HCV NS3 helicase inhibitor project (AID 743271; in the data active means inhibition above about 28%). The conditions noted are these: E. coli SSB-DNA binding, stronger effect = higher value, concentration not given here.
A short description of test [8]: compounds distorting NS3 helicase fluorescence signal – biochemical, NIH Clinical Collection, artefact control for HCV NS3 helicase inhibitor project (AID 743272).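 Further: HCV NS3 helicase with a Cy5 labelled single stranded DNA probe.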 As to conditions: fluorescence interference counterscreen, HCV NS3 helicase assay; stronger effect = lower value.
For test [9], the system named is Neuropilin-2 / VEGF-C interaction (human). Description: small molecules blocking Neuropilin-2/VEGF-C interaction – biochemical, microplate binding format, z-score (AID 743281). As to conditions: microplate NRP2/VEGF-C binding assay; stronger effect = lower value.
The nature of test [10]: Wnt pathway potentiators raising nuclear beta-catenin – imaging, WNT3A-conditioned medium, mouse C2C12, NPC library, primary screen (AID 1117326; in the data active means nuclear beta-catenin stimulation mostly above about 4.2%, no sharp cut-off; inactive means mostly below about 10%). As to conditions: stronger effect = higher value.
Test [11] can be described thus: compounds altering viability of human ES cells (AID 493140).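 Further: cells exposed to compounds for four days before counting.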 As to conditions: human embryonic stem cell survival screen; stronger effect = higher value.

Take `CCOC(=O)c1ncn2c1CN(C)C(=O)c1cc(F)ccc1-2`: the period change in test [1] was -0.15 h (inactive). For the same compound, the parasite load remaining in test [2] is 6.63% (inactive) and 66.3% (inactive). In test [2], the viability was 73.1% and 107%. The inhibition was -4% (inactive) in test [3], 1.98% (inactive) in test [6] and -0.1% (inactive) in test [7]. Further, in test [4], the fluorescence ratio (interference) is 1 (inactive). Further, the fluorescence ratio in test [5] is 1.05 (inactive); in test [8], 0.99 (inactive). For the same compound, the z-score in test [9] was -0.197 (inactive). The nuclear beta-catenin stimulation in [10] (at 10 µM) is 0.8% (inactive); in [10] (stimulation, at 2 µM), -0.7%.

As to `CC1(C)O[C@@H]2C[C@H]3[C@@H]4CCC5=CC(=O)CC[C@]5(C)[C@@]4(F)[C@@H](O)C[C@]3(C)[C@]2(C(=O)CCl)O1`, the survival in test [11] was 5.5 (inactive). Also, the parasite load remaining in test [2] is 116% (inactive). Besides, in test [2], the viability came out at 97.4%. Besides, the nuclear beta-catenin stimulation in [10] (at 10 µM) was -0.6% (inactive); in [10] (stimulation, at 2 µM), 0.3%.

In the case of `C[C@](N)(Cc1ccc(O)cc1)C(=O)O`, the period change in test [1] was -0.34 h (inactive). In test [3], the inhibition is -1% (inactive). Further, in test [4], the fluorescence ratio (interference) is 0.9 (inactive). In addition, the nuclear beta-catenin stimulation is -0.2% (inactive) in [10] (at 10 µM) and 4.5% in test [10] (stimulation, at 2 µM).

Take `C[C@]12CC[C@@H]3c4ccc(O)cc4CC[C@H]3[C@@H]1C[C@@H](O)[C@@H]2O`: the survival in test [11] was 7.75 (inactive). For the same compound, in [2], the parasite load remaining is 68.5% (inactive) and 32.3% (inactive); the viability was 70% and 67.5%. Further, the nuclear beta-catenin stimulation in [10] (at 10 µM) is 4.3% (inactive). Also, the nuclear beta-catenin stimulation in test [10] (stimulation, at 2 µM) came out at 3%.

`CN(C)CC[C@@H](c1ccc(Br)cc1)c1ccccn1`: the period change in [1] was -0.05 h (inactive). Also, the parasite load remaining in [2] was 84.6% (inactive). For the same compound, in test [2], the viability stood at 70.1%. The inhibition in test [3] was 0% (inactive); in test [6], -2.77% (inactive); in test [7] it was -3.18% (inactive). In test [4], the fluorescence ratio (interference) was 1 (inactive). The fluorescence ratio in test [5] is 1.07 (inactive); in [8] it was 0.87 (inactive). Further, in test [9], the z-score is -0.605 (inactive). Also, the nuclear beta-catenin stimulation in test [10] (at 10 µM) was 1.1% (inactive); in test [10] (stimulation, at 2 µM), -0.3%.

For the compound `CN(C)CC[C@@H](c1ccc(Cl)cc1)c1ccccn1`, in [1], the period change is -0.255 h (inactive). In addition, the parasite load remaining in test [2] was 51.2% (inactive). Moreover, in test [2], the viability stood at 68.9%. For the same compound, the inhibition is -6% (inactive) in test [3], -2.84% (inactive) in [6] and -2.76% (inactive) in test [7]. The fluorescence ratio (interference) in test [4] is 0.9 (inactive). Also, the figures for the fluorescence ratio in test [5] and in [8] were 0.95 (inactive) and 0.91 (inactive), respectively. For the same compound, the z-score in test [9] is 0.0729 (inactive). Besides, the nuclear beta-catenin stimulation was -1.2% (inactive) in test [10] (at 10 µM) and 0.3% in test [10] (stimulation, at 2 µM).

In the case of `Cc1c(Cl)cccc1Nc1ccccc1C(=O)O`, in [11], the survival was 17.2 (inactive). Also, the nuclear beta-catenin stimulation is 1.9% (inactive) in test [10] (at 10 µM) and 1.6% in test [10] (stimulation, at 2 µM).

For the compound `CC(=O)[C@]1(O)Cc2c(O)c3c(c(O)c2[C@@H](O[C@H]2C[C@H](N)[C@H](O)[C@H](C)O2)C1)C(=O)c1ccccc1C3=O`, the period change in test [1] was -1.6 h (inactive). For the same compound, the parasite load remaining in test [2] was -0.405% (inactive) and 0.045% (active). Further, the viability in [2] was 2.19% and 69.5%. Further, the inhibition is -1% (inactive) in test [3], 0.4% (inactive) in [6] and 14.5% (inactive) in [7]. In test [4], the fluorescence ratio (interference) was 0.8 (active). The results for the fluorescence ratio in [5] and in test [8] were 0.31 (active) and 0.67 (active), respectively. In addition, the z-score in test [9] is 1.07 (inactive). Besides, the nuclear beta-catenin stimulation was 18.6% (active) in test [10] (at 10 µM) and 94.8% in test [10] (stimulation, at 2 µM).

Take `CN1[C@@H]2CC[C@H]1CC(OC(=O)C(O)c1ccccc1)C2` (stereo not given in full): the survival in test [11] was 24.7 (inactive). The nuclear beta-catenin stimulation in [10] (at 10 µM) is -0.1% (inactive); in test [10] (stimulation, at 2 µM) it was -2.6%.

As to `Brc1c(NC2=NCCN2)ccc2nccnc12`, the period change in test [1] was -0.1 h (inactive). Moreover, the parasite load remaining in test [2] is 54.7% (inactive). Further, the viability in test [2] was 94.9%. The results for the inhibition in [3], in test [6] and in [7] were -3% (inactive), -5.91% (inactive) and -3.53% (inactive), respectively. Moreover, the fluorescence ratio (interference) in test [4] was 1 (inactive). The figures for the fluorescence ratio in [5] and in test [8] were 1.04 (inactive) and 0.99 (inactive), respectively. Further, the nuclear beta-catenin stimulation in [10] (at 10 µM) was 0.3% (inactive); in test [10] (stimulation, at 2 µM), -0.6%.

Consider `O=c1c(-c2ccc(O)cc2)coc2cc(O)cc(O)c12`, for which the period change in [1] was 0 h (inactive). Besides, the inhibition in [3] was -1% (inactive). In addition, the fluorescence ratio (interference) in test [4] was 1 (inactive). Besides, the nuclear beta-catenin stimulation is 8.6% (inactive) in test [10] (at 10 µM) and -1.1% in test [10] (stimulation, at 2 µM).

`Oc1ccc(C2CNCCc3c2cc(O)c(O)c3Cl)cc1` (stereo not given): the period change in [1] is 0.145 h (inactive). The parasite load remaining in test [2] is 97.3% (inactive) and 13% (inactive). In test [2], the viability was 74.7% and 61%. Also, the inhibition in test [3] is -3% (inactive); in [6], -1.98% (inactive); in [7], -7.03% (inactive). In addition, the fluorescence ratio (interference) in test [4] was 0.9 (inactive). The fluorescence ratio in [5] was 0.73 (active); in test [8] it was 0.87 (inactive). For the same compound, the z-score in [9] was 0.0254 (inactive). The nuclear beta-catenin stimulation in [10] (at 10 µM) was 1.1% (inactive); in [10] (stimulation, at 2 µM) it was 7.9%.

Consider `O=C(CCCN1CCN(c2ccccn2)CC1)c1ccc(F)cc1`, for which the survival in [11] was 14.6 (inactive). The nuclear beta-catenin stimulation in [10] (at 10 µM) is 0.1% (inactive); in test [10] (stimulation, at 2 µM), -1%.

As for `COc1cccc2c1C(=O)c1c(O)c3c(c(O)c1C2=O)C[C@@](O)(C(=O)CO)C[C@@H]3O[C@H]1C[C@H](N)[C@H](O)[C@H](C)O1`, the survival in test [11] was 0.167 (inactive). Besides, the fluorescence ratio was 0.07 (active) in [5] and 0.4 (active) in test [8]. Further, the inhibition in [6] is 7.52% (inactive); in test [7], 90% (active). Also, the z-score in [9] was 0.436 (inactive). Besides, the nuclear beta-catenin stimulation was 28.9% (inactive) in test [10] (at 10 µM) and 27.7% in [10] (stimulation, at 2 µM).

Consider `CO[C@@]12[C@H](COC(N)=O)C3=C(C(=O)C(C)=C(N)C3=O)N1C[C@@H]1N[C@@H]12`, for which, in test [2], the parasite load remaining is -0.17% (inactive) and the viability turned out to be 11%. For the same compound, the nuclear beta-catenin stimulation in [10] (at 10 µM) was 26.8% (inactive). The nuclear beta-catenin stimulation in [10] (stimulation, at 2 µM) amounted to 11.6%.

`COc1cc([C@H]2Oc3cc([C@H]4Oc5cc(O)cc(O)c5C(=O)[C@@H]4O)ccc3O[C@@H]2CO)ccc1O`: in [2], the parasite load remaining was 75.8% (inactive) and the viability amounted to 93%. In addition, the nuclear beta-catenin stimulation in test [10] (at 10 µM) was 3.7% (inactive). Further, the nuclear beta-catenin stimulation in test [10] (stimulation, at 2 µM) was 0.8%.

For the compound `Nc1ccc(O)c(C(=O)O)c1`, the survival in test [11] is 4.33 (inactive). For the same compound, the parasite load remaining in [2] is 86.6% (inactive) and 106% (inactive) and 16.7% (inactive). Further, in test [2], the viability is 71.9% and 101% and 72%. For the same compound, the fluorescence ratio in test [5] and in test [8] was 0.94 (inactive) each time. Also, the inhibition is 3.56% (inactive) in test [6] and 2.21% (inactive) in [7]. Moreover, the z-score in [9] is -0.236 (inactive). The nuclear beta-catenin stimulation in test [10] (at 10 µM) is 2% (inactive); in [10] (stimulation, at 2 µM), 0.6%.

With `O=c1[nH]c(=O)n([C@H]2C[C@H](O)[C@@H](CO)O2)cc1F`, in test [2], the parasite load remaining is 13.4% (inactive) and the viability was 75%. The nuclear beta-catenin stimulation in test [10] (at 10 µM) is 21% (inactive). In test [10] (stimulation, at 2 µM), the nuclear beta-catenin stimulation was 21.6%.

For the origin of these results see PubChem BioAssay.
